S2 tox: cell viability loss in ATXN counter-screen. S2 cells (HEK-293 line with an ATXN2-luciferase reporter) viability, CellTiter-Fluor protease fluorescence, 24 h. Potency, µM (series often up to 56.7 µM), most hits filed as cytotoxic. 400,000 tested, 0.49% active; further: nearly all actives have a fitted effect of over 40% in size
ATXN2 expr inh: reduces ATXN2 reporter expression in HEK-293 cells; HEK-293 ATXN2-luciferase reporter, luminescence, 24 h; Potency, µM (highest dose often 57 µM), without a hit: at the top dose activity change, negative = inhibition, actives largely listed as inhibitors; 360,000 tested, 0.72% active; further: on the % scale 0 is the no-effect control and ±100 the full control effect; nearly all actives have a fitted effect of over 55% in size
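ATXN2-luciferase reporter cells (luciferase flanked by upstream and downstream ATXN2 gene portions) were treated 24 h at 37 °C with compounds at up to 57 uM. SteadyGlo luminescence gave expression; GF-AFC fluorescence gave viability.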
TDP1 cell CPT: growth inhibition of DT40 Tdp1-/-;hTDP1 cells with camptothecin (screen for TDP1 inhibitors) | chicken DT40 Tdp1-/-;hTDP1 cells + 20 nM CPT, ATP luminescence, 48 h | 420,000 tested, 12% active | Potency, µM (top dose mostly 46.2 µM), for the others: at the highest dose activity change, negative = growth inhibition, hits mostly inhibitors | AID 686979; further: on the % scale 0 is the no-effect control and ±100 the full control effect; nearly all actives have a fitted effect of over 55% in size
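Chicken DT40 Tdp1-/- cells stably complemented with human TDP1 were seeded at 400 cells/well in medium containing 20 nM camptothecin, exposed to pin-transferred compounds, and grown at 37 °C for at least 48 hr. Viability was read as ATP luminescence.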
TDP1 cell noCPT: qHTS for Inhibitors of human tyrosyl-DNA phosphodiesterase 1 (TDP1): qHTS in cells in absence of CPT. Potency, µM (series often up to 46.2 µM), for inactives: top-dose activity change, negative = growth inhibition, hits mostly inhibitors. 420,000 tested, 15% active. DT40 Tdp1-/- hTDP1 cells, no CPT, ATP luminescence, 48 h; further: on the % scale 0 is the no-effect control and ±100 the full control effect; nearly all actives have a fitted effect of over 55% in size
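Growth of hTDP1-complemented DT40 Tdp1-knockout cells is measured by ATP luminescence after at least 48 hr compound exposure at 37 °C, with DMSO substituting for the 20 nM CPT used in the parallel screen.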
TGFb inhibitor: inhibitors of TGF-b signaling; 410,000 tested, 1.2% active; AID 588855; Potency, µM (doses to about 46.1 µM), for the others: at the highest dose activity, negative = inhibition, hits mostly inhibitors; HepG2 CAGA-GFP TGF-b/SMAD3 reporter, GFP fluorescence, 18 h; TGF-beta stimulated, 500 pg/mL final; further: on the % scale 0 is the no-effect control and ±100 the full control effect; nearly all actives have a fitted effect of over 65% in size
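HEPG2 CAGA-GFP, 1000 cells/well; 2 h settle, 37 C; cpd via pin tool; TGF-b 500 pg/mL final; 18 h, 37 C; GFP imaging ex488/em500-530; %Activity normalised to -TGF-b and +DMSO controls; CRC fit, curve class.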
HepG2 tox: kills HepG2 cells in TGF-b inhibitor counter-screen; HepG2 CAGA-GFP viability, ATP luminescence, 18 h; Potency, µM (highest dose often 46.1 µM), for inactives: at the top dose activity change, negative = cytotoxicity, actives largely listed as cytotoxic; 410,000 tested, 0.76% active
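HepG2 CAGA-GFP cells (1000/well, DMEM with 1% FBS) received compound, then TGF-beta at 500 pg/mL final, and were incubated 18 hours at 37 degrees C. Viability was read by CellTiter-Glo luminescence. Media-only wells were set as complete cell-killing and DMSO as no toxicity.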
The depositor's hits bear a star; i = inactive; ? = inconclusive; nt = no result shown. Rows were chosen to be rich in hits. Some 17% of all compounds tested hit in one or more screens of this group. The call rests on the fitted dose curve; in most records, active means well fitted curve in the direction sought with a large enough effect; inconclusive means small, poorly fitted or top-dose-only effect, or another doubt; inactive means no such curve, though single readings can be large; an effect the other way counts as inactive or inconclusive. Potency means the concentration at half of the fitted maximal effect.

SMILES | S2 tox | ATXN2 expr inh | TDP1 cell CPT | TDP1 cell noCPT | TGFb inhibitor | HepG2 tox
O=C(c1ccc(Cn2cc(Cl)c([N+](=O)[O-])n2)cc1)N1CCN(Cc2ccccc2)CC1 | i | nt | ? | ? | ? | -28.9%
CCCCCCN1C[C@H](O)[C@@H](n2cc(-c3ccc(F)cc3)nn2)C[C@@H]1c1ccccc1 | 17.8µM* | -32.7% | 20.6µM* | 20.6µM* | ? | -101.9%
CCCN1CCN(c2nnc(-n3cccc3C(=O)Nc3ccccc3C(F)(F)F)s2)CC1 | nt | nt | 20.6µM* | 20.6µM* | ? | -33.2%
COc1ccccc1CNc1nc2c(S(=O)(=O)c3ccccc3)nnn2c2ccc(Cl)cc12 | i | -1.6% | ? | ? | -3.2% | 5.6%
CN1C2=NCCN2C(=O)c2cc(Cl)ccc21 | i | 4.7% | 6.5% | -28.1% | ? | -50.9%
O=C([C@@H]1C[C@@H](Sc2nc3ccccc3[nH]2)CN1Cc1c(F)cccc1F)N1CCOCC1 | i | nt | -13.0% | -17.4% | nt | nt
CCOC(=O)c1c(NC(=O)c2ccc(S(=O)(=O)N(C)C3CCCCC3)cc2)sc2c1CCN(C(C)C)C2 | nt | -11.2% | 11.6µM* | 7.31µM* | 99.4% | -19.5%
O=C(Nc1nc2ccccc2n1CCOc1ccccc1)c1ccco1 | i | -19.9% | 14.6µM* | 14.6µM* | ? | -23.7%
Cc1nn(C)c(C)c1S(=O)(=O)N1CCCC(C(=O)NC2CCCCCC2)C1 (stereo unspecified) | i | 4.5% | 18.4µM* | ? | -11.7% | 6.2%
Cc1ncc(CO)c2c1Oc1nc(-c3ccccc3)nc(SCC(=O)Nc3cccc(O)c3)c1C2 | ? | nt | ? | 25.9µM* | 12.6µM* | -38.6%
O=S1(=O)CCOC[C@H](CC2CCCCC2)N1Cc1cccc(Cl)c1 | i | -26.9% | 14.1µM* | 11.2µM* | 15.8µM* | -5.1%
CCOC(=O)c1c(C)[nH]c(C)c1C(=O)COC(=O)[C@@H]1CCCN1S(=O)(=O)c1ccc(Cl)cc1 | i | 5.9% | 14.6µM* | 13µM* | 2.9% | -15.8%
CCOC(=O)C(Cc1ccccc1)NC(=O)CCCC(=O)c1ccccc1 (stereo unspecified) | i | nt | -0.6% | -6.1% | ? | -40.7%
COc1cccc(NCc2cccn2-c2nnc(N3CCC(C)CC3)s2)c1 | i | 3.7% | ? | ? | ? | -7.6%
COc1ccc(N2CCN(C(CNC(=O)C(=O)NCc3cccnc3)c3ccco3)CC2)cc1 (stereo unspecified) | i | -5.9% | -11.8% | -3.8% | -0.8% | -3.1%
COc1ccc(Cc2nc(-c3ccc(NC(=O)c4cccnc4)cc3)no2)cc1 | i | -20.7% | 5.8µM* | 6.51µM* | 2.2% | -0.9%
CCOC(=O)C1=CC[C@@H](c2cc(OC)c(OC)c(OC)c2)N(S(=O)(=O)c2ccc(C)cc2)[C@H]1C(=O)OCC | ? | -2.7% | 25.9µM* | ? | -8.7% | -17.8%
Cc1cccc(C)c1Nc1nnc(SCC(=O)c2ccc(Br)s2)s1 | ? | -8.0% | ? | 16.4µM* | ? | -14.8%
COc1ccc(N2CCN(C(CNC(=O)c3ccc4c(c3)OCO4)c3cccnc3)CC2)cc1 (stereo unspecified) | i | 1.3% | -25.9% | ? | 0.1% | -3.3%
COc1cc(OC)c2c(-c3cccc(-c4ccoc4)c3)cc(=O)oc2c1 | ? | ? | ? | ? | ? | -4.7%
CC(c1nc2ccccc2n1Cc1ccccc1)N1CCCCC1 (stereo unspecified) | i | -17.5% | 16.4µM* | 18.4µM* | -24.3% | -7.2%
O=C(NC1CCS(=O)(=O)C1)OC1CCCCC1 (stereo unspecified) | i | 5.7% | -0.9% | -8.0% | -0.2% | -11.0%
CCC(=O)Nc1ccc(C(=O)OCC(=O)c2cccs2)cc1 | i | 13.0% | 10.0% | -6.4% | 5.2% | 1.0%
Cc1c(NC(=O)COc2ccc(C(C)C)cc2)c(=O)n(-c2ccccc2)n1C | i | 12.4% | -18.1% | -3.3% | 9.6% | 4.6%
COCCCn1c(=N)c(C(=O)NCC2CCCO2)cc2c(=O)n3cccc(C)c3nc21 (stereo unspecified) | nt | -23.2% | -12.8% | ? | -0.7% | -8.7%
SMILES | S2 tox | ATXN2 expr inh | TDP1 cell CPT | TDP1 cell noCPT | TGFb inhibitor | HepG2 tox
COc1ccccc1NC(=O)/C(C#N)=C/c1ccc(OCCN2CCOCC2)c(OC)c1 | i | 18.5% | 0.4% | ? | -23.9% | 4.6%
Cc1ccc(NC(=O)c2c(NC(=O)c3ccccc3Cl)sc3c2CCC3)cc1 | i | 14.3% | ? | ? | -11.3% | -17.6%
Cc1cc(Sc2nnc(/N=C/N(C)C)s2)c2ccccc2n1 | ? | nt | 5.8µM* | 7.31µM* | 8.91µM* | 11.2µM*
COc1ccc(CC(=O)N(CC2CCCO2)c2nc3ccccc3s2)cc1 (stereo unspecified) | i | 2.3% | ? | 13µM* | 2.3% | -18.3%
CCOC(=O)c1cc(-c2ccccc2)n(-c2cccc(C(=O)N(CC)c3ccccc3)c2)c1C | nt | nt | 14.6µM* | 18.4µM* | ? | -8.4%
Cc1ccc(NC(=O)CSc2ccc(Br)cc2)cc1S(=O)(=O)N1CCOCC1 | i | ? | 18.4µM* | 25.9µM* | -14.2% | 0.4%
CCN1C(=O)C(O)(c2c[nH]c3ccccc23)c2cc(Br)ccc21 (stereo unspecified) | i | -16.5% | -9.9% | ? | -7.7% | -27.5%
COc1ccc2cc([C@H](C)CO)ccc2c1 | nt | nt | 13.3% | -13.4% | nt | nt
C#CCOCCOCCOCCNc1nc(N2CCN(C(=O)[C@H](CCCCN)n3cc(CN)nn3)CC2)nc(N2CCN(C(=O)[C@H](CC(N)=O)n3cc(C(N)[C@H](C)CC)nn3)CC2)n1 (stereo partly specified) | i | 2.6% | 0.3% | 4.8% | -39.4% | 3.1%
OCCN1CCN(c2nc(-c3ccccc3O)nc3ccccc23)CC1 | i | ? | -8.0% | 16.4µM* | ? | -34.5%
c1cc(-c2sc(-c3ccncc3)c(-c3ccncc3)c2-c2ccncc2)ccn1 | nt | 15.2% | ? | 10.3µM* | -14.1% | -35.4%
O=C(O)C1=NC(C(=O)O)CC(C=CN2c3cc(O)c(OC4OC(CO)C(O)C(O)C4O)cc3CC2C(=O)O)=C1 (stereo unspecified) | nt | 8.0% | nt | nt | nt | nt
O=C(NC(=S)Nc1ccc(-c2nc3ncccc3o2)cc1)c1ccccc1F | ? | ? | -5.7% | -2.3% | 11.3% | -4.3%
Cc1ccc(Cl)cc1NC(=O)c1ccc(-c2nc(CSc3ccccc3)c(C)o2)cc1 | i | ? | 9.2µM* | 6.51µM* | -18.1% | -21.5%
COc1ccc(NC(=O)NC2COc3ccccc3C2)cc1Cl (stereo unspecified) | nt | nt | -25.4% | -13.8% | 15.6% | -15.2%
COC(=O)c1ccc(C(=O)N2CCCC(Nc3ccc(C(C)C)cc3)C2)cc1 (stereo unspecified) | i | ? | -24.6% | -19.9% | -15.9% | -4.1%
Cc1ccc2oc(=O)c(-c3nc(-c4cccs4)no3)cc2c1 | nt | nt | -21.7% | -3.1% | -12.1% | -4.9%

Screening results from PubChem BioAssay.
